DT40 TDP1 CPT – qHTS for Inhibitors of human tyrosyl-DNA phosphodiesterase 1 (TDP1): qHTS in cells in presence of CPT; chicken DT40 Tdp1-/-;hTDP1 cells + 20 nM CPT, ATP luminescence, 48 h; Potency, µM (highest dose often 46.2 µM), inactives show at the top dose activity change, negative = growth inhibition, most hits filed as inhibitors; 420,000 tested, 12% active; AID 686979, 2013; note: potency is the fitted concentration of half-maximal effect; % is set by controls: 0 for no effect and ±100 for the full control effect; nearly all actives have a fitted effect of over 55% in size
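Chicken DT40 Tdp1-/- cells complemented with human TDP1, 400 cells/well, exposed to compounds plus 20 nM camptothecin for at least 48 h at 37 C; viability read as ATP content by CellTiter-Glo luminescence.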
TDP1 cell noCPT – qHTS for Inhibitors of human tyrosyl-DNA phosphodiesterase 1 (TDP1): qHTS in cells in absence of CPT. DT40 Tdp1-/- hTDP1 cells, no CPT, ATP luminescence, 48 h. Potency, µM (highest dose often 46.2 µM), without a hit: at the highest dose activity change, negative = growth inhibition, hits mostly inhibitors. 420,000 tested, 15% active. AID 686978, 2013; note: potency is the fitted concentration of half-maximal effect; % is set by controls: 0 for no effect and ±100 for the full control effect; nearly all actives have a fitted effect of over 55% in size
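Chicken DT40 Tdp1-/- cells complemented with human TDP1, screened without camptothecin (DMSO vehicle only), 400 cells/well. Compounds pin-transferred, cells incubated at 37 °C for at least 48 hr. Growth read as ATP-dependent luminescence (CellTiter-Glo, 30 min at RT).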
TGFb inhibitor – qHTS for Inhibitors of TGF-b; HepG2 CAGA-GFP TGF-b/SMAD3 reporter, GFP fluorescence, 18 h; TGF-beta stimulated, 500 pg/mL final; Potency, µM (highest dose often 46.1 µM), inactives show top-dose activity, negative = inhibition, usual class: inhibitors; 410,000 tested, 1.2% active; AID 588855, 2011; note: potency is the fitted concentration of half-maximal effect; % is set by controls: 0 for no effect and ±100 for the full control effect; nearly all actives have a fitted effect of over 65% in size
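HEPG2 CAGA-GFP cells (1000/well, DMEM with 1% FBS) were pre-incubated 2 h at 37 degrees C, given compound by pin tool, then stimulated with TGF-beta at 500 pg/mL final for 18 h before per-cell GFP fluorescence imaging.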
IL-1B inflam inh – qHTS for Inhibitors of Inflammasome Signaling: IL-1-beta AlphaLISA Primary Screen | 360,000 tested, 4.7% active | activity change, % at 57.5 µM | THP-1 LPS/ATP IL-1B secretion, AlphaLISA, 16 h; hits give low values; in the data active = activity change below about -50%; inconclusive = mostly about -30% to -49%; note: % is set by controls: 0 for no effect and ±100 for the full control effect
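THP-1 cells pretreated 1 hr with compounds (up to 57.5 uM final), then stimulated with LPS (250 ng/mL final) plus ATP (1.25 mM final); secreted IL-1B measured by AlphaLISA after 16 hr, decreased signal indicating inhibition.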
HepG2 tox-1 – qHTS for Inhibitors of TGF-b: Cytotox Counterscreen; 410,000 tested, 0.76% active; AID 588856, 2011; Potency, µM (series often up to 46.1 µM), for the others: at the highest dose activity change, negative = cytotoxicity, actives largely listed as cytotoxic; HepG2 CAGA-GFP viability, ATP luminescence, 18 h; note: potency is the fitted concentration of half-maximal effect
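HepG2 CAGA-GFP cells (1000/well, DMEM with 1% FBS) received compound, then TGF-beta at 500 pg/mL final, and were incubated 18 hours at 37 degrees C. Viability was read by CellTiter-Glo luminescence. Media-only wells were set as complete cell-killing and DMSO as no toxicity.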
TDP1 block – qHTS Assay for Inhibitors of Tyrosyl-DNA Phosphodiesterase (TDP1) | Potency, µM (doses to about 130 µM), inactives show at the top dose activity change, negative = inhibition, usual class: inhibitors | Tyrosyl-DNA phosphodiesterase 1 (Homo sapiens), Q9NUW8 | AID 485290, 2010 | recombinant TDP1, AlphaScreen DNA substrate cleavage | 350,000 tested, 0.28% active; note: potency is the fitted concentration of half-maximal effect; % is set by controls: 0 for no effect and ±100 for the full control effect; nearly all actives have a fitted effect of over 40% in size
Target sequence (Q9NUW8 whole entry, looked up): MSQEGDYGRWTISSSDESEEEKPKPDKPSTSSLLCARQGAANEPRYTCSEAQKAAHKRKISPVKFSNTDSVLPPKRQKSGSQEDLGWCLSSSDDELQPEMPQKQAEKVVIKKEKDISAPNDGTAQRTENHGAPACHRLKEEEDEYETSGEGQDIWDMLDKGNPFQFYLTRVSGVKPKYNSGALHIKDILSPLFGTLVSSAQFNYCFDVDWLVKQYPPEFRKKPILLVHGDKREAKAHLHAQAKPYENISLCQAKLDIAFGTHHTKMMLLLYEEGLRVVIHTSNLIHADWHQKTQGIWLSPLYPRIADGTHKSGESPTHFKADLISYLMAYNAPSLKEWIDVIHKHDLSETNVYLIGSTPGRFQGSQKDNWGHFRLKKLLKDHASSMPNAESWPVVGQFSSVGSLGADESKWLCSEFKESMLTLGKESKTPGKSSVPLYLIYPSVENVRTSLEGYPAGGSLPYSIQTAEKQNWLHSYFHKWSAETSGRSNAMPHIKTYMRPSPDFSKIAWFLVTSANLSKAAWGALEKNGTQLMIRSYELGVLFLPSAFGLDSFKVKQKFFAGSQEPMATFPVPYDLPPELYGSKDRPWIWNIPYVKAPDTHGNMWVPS
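AlphaScreen read-out: signal falls as enzyme removes the 3' tyrosine-FITC from a 5'-biotinylated DNA oligo (15 nM, 5 min, RT). Enzyme was E. coli-made recombinant Tdp1 at 1 nM, exposed to compound for 15 min beforehand; beads 10 ug/ml, 10 min.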
TGFb confirm – qHTS for Inhibitors of TGF-b: Confirmation of Cherry Picks. Potency, µM (highest dose often 46.1 µM), inactives show at the top dose activity, negative = inhibition, actives largely listed as inhibitors. shares compounds with TGFb inhibitor. 1,600 tested, 63% active. AID 720534, 2013. HepG2 CAGA-GFP TGF-b reporter, GFP fluorescence, 18 h; cells stimulated with TGF-beta, 500 pg/mL; note: potency is the fitted concentration of half-maximal effect; % is set by controls: 0 for no effect and ±100 for the full control effect; nearly all actives have a fitted effect of over 65% in size
HepG2 tox-2 – qHTS for Inhibitors of TGF-b: Cytotox Counterscreen for Cherry Picks; AID 720535, 2013; shares compounds with TGFb inhibitor; HepG2 CAGA-GFP viability, ATP luminescence, 18 h; cells stimulated with TGF-beta, 500 pg/mL; Potency, µM (titrated, usually from 46.1 µM), for the others: at the top dose activity, negative = cytotoxicity, usual class: inhibitors; 1,600 tested, 27% active; note: potency is the fitted concentration of half-maximal effect; % is set by controls: 0 for no effect and ±100 for the full control effect; nearly all actives have a fitted effect of over 70% in size
CCL64 TGFb inh – qHTS for Inhibitors of TGF-b: CCL64 Cells Orthogonal Assay for Cherry Picks; shares compounds with TGFb inhibitor; AID 720536, 2013; Potency, µM (series often up to 46.1 µM), inactives show at the top dose activity, negative = inhibition, hits mostly inhibitors; 1,600 tested, 41% active; CCL64 CAGA-GFP reporter, TGF-b stimulated, GFP fluorescence, 18 h; note: potency is the fitted concentration of half-maximal effect; nearly all actives have a fitted effect of over 65% in size
COP TGFb inh – qHTS for Inhibitors of TGF-b: Hit Validation in HepG2 Cells using COP promoter | Potency, µM (titrated, usually from 46.1 µM), inactives show top-dose activity, negative = inhibition, most hits filed as inhibitors | shares compounds with TGFb inhibitor | 1,600 tested, 3% active | HepG2 COP-GFP TGF-b reporter, GFP fluorescence, 18 h; cells stimulated by added recombinant TGF-beta; note: potency is the fitted concentration of half-maximal effect; nearly all actives have a fitted effect of over 70% in size
* marks the source's active call; other numbers are inactive results; i = inactive; ? = inconclusive; / = no result shown; [ ] = dose if it differs, or a comment. Only some compounds are listed: those with a hit (about 19% of all), similar ones and a draw of the others. Unless noted, calls come from the whole dose curve; as a rule, active = well fitted curve in the direction sought with a large enough effect; inconclusive = small, poorly fitted or top-dose-only effect, or another doubt; inactive = no such curve, though single readings can be large; an effect the other way counts as inactive or inconclusive.

SMILES	DT40 TDP1 CPT	TDP1 cell noCPT	TGFb inhibitor	IL-1B inflam inh	HepG2 tox-1	TDP1 block	TGFb confirm	HepG2 tox-2	CCL64 TGFb inh	COP TGFb inh
CCOc1ccc(CNC(=O)c2cnc3c(C)cccn3c2=O)cc1	1.0%	-16.5%	-12.5%	/	2.6%	4.4%	/	/	/	/
COC(=O)[C@@]1(Cc2ccccc2)[C@H]2c3cc(C(=O)N4CCCC4)[nH]c3C[C@H]2CN1C(=O)c1ccccc1	/	/	/	/	/	6.9%	/	/	/	/
O=c1oc2ccc(Br)cc2cc1-c1csc(-c2ccccc2)n1	-10.5%	-11.8%	-3.1%	/	-0.6%	-4.4%	/	/	/	/
Cc1ccc(CN2C(=O)C[C@@H](NC(=O)OCC3c4ccccc4-c4ccccc43)C/C=C\C2c2ccc(C)cc2)cc1 (some centres undefined)	?	?	?	-64.8*	-36.9%	0.6%[56.1 µM]	/	/	/	/
CC1Sc2ccc(S(=O)(=O)CCC(=O)N3CCN(c4cccc(Cl)c4)CC3)cc2NC1=O (centres undefined)	13µM*	7.31µM*	15.8µM*	0.0	-14.2%	-3.2%	18.4µM*	?	?	25.7%
Cc1ccc(C(=O)N/N=C/c2ccc(-c3cccc(C(F)(F)F)c3)o2)cn1	2.91µM*	2.59µM*	?	2.7	-0.3%	/	/	/	/	/
CCN1CCN(C(=O)c2ccc(Cl)c(S(=O)(=O)N(C)c3ccccc3)c2)CC1	-6.9%	-3.8%	-2.7%	0.1	-9.8%	2.1%	/	/	/	/
COc1ccc(C(NC(=O)C(C)C)c2ccc3cccnc3c2O)cc1 (centres undefined)	0.731µM*	0.461µM*	4.47µM*	137.9	-38.0%	/	-12.6%	?	7.31µM*	35.1%
COc1ccc(C(=O)NCCN(C)C)c2nc3ccccc3cc12	0.184µM*	0.164µM*	7.08µM*	-99.2*	8.6%	/	10.3µM*	4.61µM*	?	38.5%
COc1ccc(C(NC(C)=O)c2cc(Cl)c3cccnc3c2O)cc1 (centres undefined)	8.2µM*	8.2µM*	7.08µM*	255.6	-43.1%	/	?	?	13µM*	20.2%
COc1ccc(OC)c(CCNC(=O)CCc2cn(Cc3cc(C)ccc3C)c3ccccc23)c1	?	?	-31.7%	/	-18.6%	7.7%	/	/	/	/
O=C(O)c1ccccc1NC(c1ccccc1)c1ccc2cccnc2c1O (centres undefined)	14.6µM*	?	8.91µM*	27.0	-19.6%	/	6.51µM*	?	14.6µM*	-23.6%
COc1cc(C(=O)NCC(c2ccc(F)cc2)N2CCOCC2)ccc1OCc1ccccc1Cl (centres undefined)	?	?	20µM*	-59.9*	-16.0%	/	?	?	?	67.8%
COc1cc(NS(=O)(=O)c2ccc(NC(=S)NC(=O)c3sc4cc(F)ccc4c3Cl)cc2)nc(OC)n1	-3.7%	-28.5%	-3.4%	-50.4*	4.7%	1.1%	/	/	/	/
CCN(CC)S(=O)(=O)c1ccc2oc(C(=O)NCCCN3CCOCC3)c(C)c2c1	1.3%	-4.5%	-4.6%	-22.4	10.4%	0.5%	/	/	/	/
COc1ccc(OC)c(NC(=O)c2cccnc2)c1	8.3%	-5.3%	14.5%	-5.2	3.2%	/	/	/	/	/
Cc1nn(-c2cccc(Cl)c2)c2nc(C(F)(F)F)[nH]c(=O)c12	?	29.1µM*	11.2µM*	2.8	-20.6%	5.4%	6.51µM*	8.2µM*	2.91µM*	36.4%
Oc1ccc(/C=N/Nc2nccnc2Cl)cc1	?	?	-0.4%	0.0	-78.0%	2.0%	/	/	/	/
Cc1ccc(S(=O)(=O)N2CCN(C(=O)COC(=O)C3CCC3)CC2)cc1	6.7%	-12.3%	3.4%	16.7	-0.8%	0.7%	/	/	/	/
CCOc1ccc(N(CC(=O)N/N=C/c2cc([N+](=O)[O-])ccc2Cl)S(C)(=O)=O)cc1	?	23.1µM*	7.94µM*	-11.0	0.4%	3.4%	14.6µM*	-2.9%	?	15.6%
Cc1cc(Br)ccc1OCCCCN1CCCCC1	?	?	-13.1%	-57.8*	-28.6%	-7.2%	/	/	/	/
O=C(c1ccc(Br)cc1)N(Cc1nc2ccccc2c(=O)[nH]1)C1CCCC1	?	18.4µM*	11.2µM*	?	-13.3%	3.6%	23.1µM*	-24.7%	-9.6%	19.4%
O=C(NCc1ccc(Cl)cc1)c1cccnc1	?	?	13.3%	5.0	-37.0%	-2.1%	/	/	/	/
O=C(N=C1SC2CS(=O)(=O)CC2N1c1cc(Cl)ccc1Cl)C1CCCO1 (centres undefined)	1.4%	7.2%	-3.4%	10.1	-38.1%	1.0%	/	/	/	/

High-throughput results from PubChem BioAssay.
